Assay results taken from PubChem BioAssay (EPA / NIEHS).
Active and inactive are the calls of the source. The calls were made as follows: active = hit-call score of the fitted dose curve at least 0.9, where 1 is the maximum; inactive = score below 0.9.

These compounds were tested on Intercellular Adhesion Molecule 1 (ICAM1), ICAM1 (gene 3383) (assay: LTEA_HepaRG_ICAM1: Life Technologies and Expression Analysis (LTEA) Assay for Intercellular Adhesion Molecule 1 (ICAM1) using HepaRG (AID 2283507)). Settings: mRNA level, 48 h; actives raise or lower the signal.
Experimental: LTEA_HepaRG is a cell based, multiplexed-readout assay that uses HepaRG, a human liver cell line, with measurements taken at 48 hours after chemical dosing on a 96-well plate.LTEA_HepaRG_ICAM1 is one of 102 assay component(s) measured in the LTEA HepaRG cell culture assay. It is a marker of Fibrosis.Data from the assay component LTEA_HepaRG_ICAM1 was analyzed into 1 endpoint. This assay endpoint, LTEA_HepaRG_ICAM1, was analyzed with bidirectional fitting relative to DMSO as the negative control and baseline of activity. Using a type of inducible reporter, measures of mRNA induction for gain or loss-of-signal activity can be used to understand regulation of transcription factor activity. To generalize the intended target to other relatable targets, this assay endpoint is annotated to the cell adhesion molecules intended target family, where the subfamily is Immunoglobulin CAM.
A total of 1060 chemcials from the ToxCast library were tested in eight-point concentration-response experiments. Cell culture and cytotoxicity assays were conducted at Thermo Fisher Scientific's Custom Services facility (Madison, WI). A single lot of human HepaRG cells (Thermo Fisher Scientific, Frederick, MD) was used for the cell culture experiments. 96-well format collagen type I coated plates of human HepaRG cells were prepared using established methods. Briefly, cryopreserved HepaRG cells were thawed, plated at a density of approximately 100,000 cells/well in HepaRG Thaw, Plate, and General Purpose media (HPRG770, Thermo Fisher Scientific), and incubated for 48 hours. 0.5% DMSO was selected as vehicle control to balance the requisite need of DMSO in HepaRG cultures to maintain differentiation (for example, baseline metabolism, proportions of hepatocytes vs. cholangiocytes), while enabling further hepatic receptor pathway activation (for example, PXR and CAR) in response to chemical exposure. 48 hours after plating, the culture medium was replaced with HepaRG Serum-Free Incudtion Media. Cells were exposed to each test chemical in duplicate and maintained in CO2 incubators for another 48 hours. Chemical plates were thawed to room temperature and 200x concentrations of treatment groups were prepared. 8-point conentration-reponse curves were made with the highest exposure at 100 uM, followed by half-log dilutions, all in 0.5% DMSO. Each test plate contained variouse controls, induction positive controls (1mM phenobarbital), cytotoxicity positive controls ([…] aflatoxin B1), vehicle controls (0.5% DMSO), and total lysis controls (0.5% DMSO). Cell morphology images were taken using an Essen IncuCyte FLR automated microscope, with six 96-well plates imaged in about 24 minutes. Images were captured and exported and JPEG files. Spent culture media was transfered to black-well plates for the LDH assay, and remaining media was sorted at -80 C for later use. Cells were treated with RLT buffer and frozen until shipped for gene expression analysis. Total RNA was isolated from the cell suspension in 75 uL of Buffer RLT (Qiagen, Germantown, MD 20874) by Quintiles/Expression Analysis (Durham, NC) using a custom isolation procedure. Total RNA from each plate well was transferred to a preamplification plate. Fluidigm's 96.96 Dynamic ArrayTM (Fluidigm, Amsterdam, the Netherlands) technology was used for gene expression analyses by quantitative reverse transcription polymerase chain reaction (qRT-PCR, performed by Quintiles/Expression Analysis, Durham, NC)89. Standard TaqManTM Assays (Applied Biosystems/ThermoFisher Scientific, Foster City, CA) were used to assess the expression of 93 genes selected based on their selectivity and sensitivity to important hepatic receptors known to be modulated by environmental chemicals; importance in human hepatocyte functionality; and hepatotoxicity. […]

outcome, inactive:
O=C1c2ccccc2C(=O)N1CCc1noc(-c2ccc(CN3CCCCCC3)s2)n1, Cc1ncc(CO)c(CO)c1O, OC12N=C(c3ccccc3)SC1Cc1cc(Cl)ccc12 (stereo not given), CC[C@H](NC(=O)c1cc(F)ccc1NS(=O)(=O)c1cccc2cccnc12)c1ccccc1, Oc1ccccc1, Cc1ccc(C(C)C)cc1, CC(C)(C)c1csc(-c2cc3cc(OCc4ccccc4CC(=O)O)ccc3o2)n1, CCCCCCCCOc1ccc(C(=O)c2ccccc2)c(O)c1, CCCCCCCCOC(=O)c1cc(O)c(O)c(O)c1, Cc1cccc2ccccc12, CN1C(=O)N(c2ccccc2Br)Cc2cnc(Nc3ccc4c(c3)OCC(CO)O4)nc21 (stereo not given), NC(=O)c1nc(-c2cccc(-c3cc(F)ccc3OCC(F)(F)C(F)(F)F)c2)n[nH]1, CC1(C)NC(=O)N(c2ccc([N+](=O)[O-])c(C(F)(F)F)c2)C1=O, CCCCCCCC[Si](OCC)(OCC)OCC, Cc1occc1C(=O)Nc1ccc(C(=O)N2CCC(F)(F)/C(=C\C(=O)N3CCC(N4CCCCC4)CC3)c3ccccc32)cc1, O=C(Nc1ccc(Cl)cc1)Nc1ccc(Cl)c(Cl)c1, C[C@]12CC[C@@H]3c4ccc(O)cc4CC[C@H]3[C@@H]1CC[C@H]2O, CCOC(=O)O[C@H](C)OC(=O)c1ccc2c(c1)cc(C(=O)NC1CCN(C(C)C)CC1)n2Cc1cc(-c2ccc(Cl)s2)on1, O=c1ccc2ccccc2o1, CC[C@@H]1C[C@H](N(Cc2cc(C(F)(F)F)cc(C(F)(F)F)c2)C(C)=O)c2cc(C(F)(F)F)ccc2N1C(=O)OC(C)C, Clc1cc(Cl)c2c(c1)N=C1CCCCCN1C2, CCCCCCCCN(C)CCCCCCCC, O=c1[nH]sc2ccccc12, CCCCCc1ccc(N)cc1, Oc1ccc2ccccc2c1, COc1cccc([C@H](O)C2CCN(CCc3ccc(F)cc3)CC2)c1OC, CC(O)CC(C)(C)O (stereo not given), O=C1O[C@H]([C@@H](O)CO)C(O)=C1O

AC50, active:
c1ccc(C[n+]2cccc3ccccc32)cc1 70.8 µM, CCN(CC)C(=O)c1cc(S(=O)(=O)Cc2ccccc2)c(N2CCC(c3ccccc3)CC2)cc1N(CC)CCN(C)C 19 µM, CN(C)C(=O)C1(N2CCCCC2)CCN(CC[C@@]2(c3ccc(Cl)c(Cl)c3)CN(C(=O)c3ccccc3)CCO2)CC1 47.2 µM, Clc1ccccc1C(c1ccccc1)(c1ccccc1)n1ccnc1 90.6 µM, CCCCCCCCCCCC[N+](C)(C)C 76.4 µM, Cc1oc2c(NC(=O)c3c(Cl)cccc3Cl)cccc2c1C(C)(C)O 50 µM, CCN(Cc1cccnc1)C(=O)c1cccc(Cl)c1[C@]1(C)C(=O)N(Cc2ccc(OC)cc2OC)c2ccc(Cl)cc21 21.2 µM, Cc1cc(F)ccc1-c1cc(N2CC[C@@H](O)[C@H]2CO)ncc1N(C)C(=O)C(C)(C)c1cc(C(F)(F)F)cc(C(F)(F)F)c1 22.4 µM, CC(=O)N1CCN(c2ccc(OC[C@H]3CO[C@](Cn4ccnc4)(c4ccc(Cl)cc4Cl)O3)cc2)CC1 26.6 µM, COc1ccc2cc(S(=O)(=O)N[C@H](CC(=O)N[C@H](Cc3ccc(CN4[C@H](C)CCC[C@@H]4C)cc3)C(=O)N(C)C(C)C)c3ccc4c(c3)OCO4)ccc2c1 12 µM, CC(C)(C)c1cc(/C=C2\SC(N)=NC2=O)cc(C(C)(C)C)c1O 29.9 µM, Cc1c2ccccc2c(C)c2c1ccc1ccccc12 82.1 µM
